Results with a measured potency or affinity are listed apart.

Drawing on ChEMBL document CHEMBL4513146, “CO-ADD screening of Karazin Kharkiv National University (Ukraine) compounds”, this text covers Inhibition for three molecules.

One assay concerns Staphylococcus aureus. To be noted: Concentration 32 ug.mL-1;; ASSAY_TEST Inhibition of Bacterial Growth; detection method Absorption (OD600); MEDIA CAMHB; plate type 384well; NBS; CORNING #3640; time 18 hr.
The subject of another assay is Escherichia coli. Conditions: Concentration 32 ug.mL-1;; ASSAY_TEST Inhibition of Bacterial Growth; detection method Absorption (OD600); MEDIA CAMHB; plate type 384well; NBS; CORNING #3640; time 18 hr.

One may read the Inhibition as the drop in the measured response relative to a control, in per cent. As to `Cc1nnc2c(SCC(=O)N3CCN(c4ccc(F)cc4)CC3)nc3ccccc3n12`, the Inhibition in the assay with Staphylococcus aureus is 9.13%; with Escherichia coli it was 7.96%.

Regarding `O=C(Cn1nc2ccc(Sc3ccccc3)nn2c1=O)Nc1ccc(Cl)cc1`, the values for the Inhibition in the assay on Staphylococcus aureus and in the assay with Escherichia coli were 14.57% and 0.83%, respectively.

Regarding `CCc1cccc(NC(=O)Cn2nc3c(SC4CCCCC4)nccn3c2=O)c1`, the Inhibition with Staphylococcus aureus is recorded as -3.76%; in the assay on Escherichia coli, -12.2%.
